Data from PubChem BioAssay AID1159580 (chemical genetic matrix, 2015).
About 2,000 (36%) of roughly 5,500 compounds were called active. Not shown: some 18% with an inconclusive outcome. Rule as the data show it: active = normalized growth mostly below about 0.91 (no sharp cut-off); inconclusive = no clear call, values can overlap the other calls; inactive = mostly above about 0.92. The list shows a part of the results.

Test: chemical genetic growth profiling, strain panel (AID 1159580);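 also: tested at 20 µM; growth read once vehicle control cultures reached saturation at 30 °C; 1 = growth at the plate median or of vehicle wells; lower values mean less growth of the strain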
Conditions: growth OD
[1] = S. cerevisiae deletion strains, locus YDR150W, strain NUM1, hits give low values
[2] = S. cerevisiae deletion strains, locus YMR263W, strain SAP30, hits give low values
[3] = S. cerevisiae deletion strains, locus YMR307W, strain GAS1, hits give low values
[4] = S. cerevisiae deletion strains, locus YNL322C, strain KRE1, hits give low values
[5] = S. cerevisiae deletion strains, locus YDL101C, strain DUN1, hits give low values
[6] = S. cerevisiae deletion strains, locus YHR030C, strain SLT2, hits give low values
[7] = S. cerevisiae deletion strains, locus YHR079C, strain IRE1, hits give low values
[8] = S. cerevisiae deletion strains, locus YJL095W, strain BCK1, hits give low values
[9] = S. cerevisiae deletion strains, locus YJR066W, strain TOR1, hits give low values
[10] = S. cerevisiae deletion strains, locus YLR113W, strain HOG1, hits give low values
[11] = S. cerevisiae deletion strains, locus YNL183C, strain NPR1, hits give low values
[12] = S. cerevisiae deletion strains, locus YOR231W, strain MKK1, hits give low values
[13] = S. cerevisiae deletion strains, locus YPL256C, strain CLN2, hits give low values

Measured: normalized growth

CC(C)(C)c1cc(/C=C(\C#N)C(N)=S)cc(C(C)(C)C)c1O
active: S. cerevisiae deletion strains, locus YOR083W, strain WHI5 (second series), hits give low values 0.832
inactive: S. cerevisiae deletion strains, locus YAL040C, strain CLN3, hits give low values 0.912 | S. cerevisiae deletion strains, locus YCL061C, strain MRC1 (second series), hits give low values 1.01 | [1] 1 | S. cerevisiae deletion strains, locus YDR363W, strain ESC2, hits give low values 1.04 | S. cerevisiae deletion strains, locus YER002W, strain NOP16, hits give low values 0.997 | [2] 1.01 | [3] 1.01 | S. cerevisiae deletion strains, locus YNL175C, strain NOP13, hits give low values 1.02 | S. cerevisiae deletion strains, locus YNL197C, strain WHI3, hits give low values 0.913 | S. cerevisiae deletion strains, locus YNL224C, strain SQS1, hits give low values 0.929 | [4] 1.02

O=C1c2ccccc2C(=O)N1CNc1ccc(N2CCOCC2)cc1
inactive: S. cerevisiae deletion strains, locus YAL013W, strain DEP1, hits give low values 1 | S. cerevisiae deletion strains, locus YBR229C, strain ROT2, hits give low values 1 | S. cerevisiae deletion strains, locus YCL061C, strain MRC1, hits give low values 0.999 | [5] 1.01 | [1] 0.901 | S. cerevisiae deletion strains, locus YEL061C, strain CIN8, hits give low values 0.986 | S. cerevisiae deletion strains, locus YGR078C, strain PAC10, hits give low values 1 | [6] 0.976 | S. cerevisiae deletion strains, locus YHR087W, strain rtc3, hits give low values 1.02 | S. cerevisiae deletion strains, locus YJR043C, strain POL32, hits give low values 1 | S. cerevisiae deletion strains, locus YJR075W, strain HOC1, hits give low values 1.01 | S. cerevisiae deletion strains, locus YKL190W, strain CNB1, hits give low values 0.994 | S. cerevisiae deletion strains, locus YLR039C, strain RIC1, hits give low values 1.02 | S. cerevisiae deletion strains, locus YLR058C, strain SHM2 (second series), hits give low values 0.997 | S. cerevisiae deletion strains, locus YLR085C, strain ARP6, hits give low values 0.977 | S. cerevisiae deletion strains, locus YLR262C, strain YPT6, hits give low values 1.01 | S. cerevisiae deletion strains, locus YML094W, strain GIM5, hits give low values 1.02 | S. cerevisiae deletion strains, locus YMR219W, strain ESC1, hits give low values 1 | [2] 0.993 | [3] 1.01 | S. cerevisiae deletion strains, locus YNL153C, strain GIM3, hits give low values 1.01 | S. cerevisiae deletion strains, locus YNL298W, strain CLA4 (second series), hits give low values 1.02 | [4] 0.977 | S. cerevisiae deletion strains, locus YNR030W, strain Alg12, hits give low values 0.994 | S. cerevisiae deletion strains, locus YOL006C, strain TOP1, hits give low values 0.997 | S. cerevisiae deletion strains, locus YPL055C, strain LGE1, hits give low values 0.861 | S. cerevisiae deletion strains, locus YPL241C, strain CIN2, hits give low values 1.01 | S. cerevisiae deletion strains, locus YPR135W, strain CTF4, hits give low values 1.09 | S. cerevisiae strains, strain wild type, hits give low values 1.02

OC[C@H]1O[C@H](O[C@]2(CCl)O[C@H](CCl)[C@@H](O)[C@@H]2O)[C@H](O)[C@@H](O)[C@H]1Cl
inactive: [6] 1.04 | [7] 0.979 | [8] 0.996 | [9] 0.952 | [10] 0.977 | [11] 0.895 | [12] 0.972 | [13] 0.984

FC(F)(F)c1ccc(N2CCc3ccccc3C2)c(NC(=S)Nc2cc(Cl)cc(Cl)c2)c1
inactive: S. cerevisiae deletion strains, locus YAR019C, strain CDC15, hits give low values 0.972 | S. cerevisiae deletion strains, locus YBL105C, strain PKC1, hits give low values 0.981 | S. cerevisiae deletion strains, locus YBR135W, strain CKS1, hits give low values 0.978 | S. cerevisiae deletion strains, locus YBR136W, strain MEC1, hits give low values 0.997 | S. cerevisiae deletion strains, locus YBR160W, strain CDC28, hits give low values 0.989 | S. cerevisiae deletion strains, locus YDL017W, strain CDC7, hits give low values 0.982 | S. cerevisiae deletion strains, locus YDL028C, strain MPS1, hits give low values 0.987 | [5] 0.978 | S. cerevisiae deletion strains, locus YDL108W, strain KIN28, hits give low values 0.998 | S. cerevisiae deletion strains, locus YDL132W, strain cdc53, hits give low values 0.985 | S. cerevisiae deletion strains, locus YDL214C, strain PRR2, hits give low values 0.924 | S. cerevisiae deletion strains, locus YDR052C, strain DBF4, hits give low values 0.98 | S. cerevisiae deletion strains, locus YDR054C, strain cdc34, hits give low values 0.969 | S. cerevisiae deletion strains, locus YDR226W, strain ADK1, hits give low values 0.99 | S. cerevisiae deletion strains, locus YDR477W, strain SNF1, hits give low values 0.937 | S. cerevisiae deletion strains, locus YER123W, strain YCK3, hits give low values 0.908 | S. cerevisiae deletion strains, locus YER133W, strain GLC7, hits give low values 0.939 | S. cerevisiae deletion strains, locus YFL009W, strain cdc4, hits give low values 0.983 | S. cerevisiae deletion strains, locus YFL029C, strain CAK1, hits give low values 0.975 | S. cerevisiae deletion strains, locus YFR003C, strain YPI1, hits give low values 0.993 | S. cerevisiae deletion strains, locus YFR019W, strain FAB1, hits give low values 0.957 | S. cerevisiae deletion strains, locus YFR028C, strain CDC14, hits give low values 0.971 | S. cerevisiae deletion strains, locus YGR040W, strain KSS1, hits give low values 0.939 | S. cerevisiae deletion strains, locus YGR052W, strain FMP48, hits give low values 1.01 | S. cerevisiae deletion strains, locus YGR092W, strain DBF2, hits give low values 0.869 | [6] 1.15 | [7] 1.06 | S. cerevisiae deletion strains, locus YHR082C, strain KSP1, hits give low values 1 | S. cerevisiae deletion strains, locus YHR205W, strain SCH9, hits give low values 0.962 | S. cerevisiae deletion strains, locus YIL147C, strain SLN1, hits give low values 0.993 | [8] 1.02 | S. cerevisiae deletion strains, locus YJL128C, strain PBS2, hits give low values 0.968 | S. cerevisiae deletion strains, locus YJL157C, strain FAR1, hits give low values 0.908 | S. cerevisiae deletion strains, locus YJR016C, strain ILV3, hits give low values 0.985 | S. cerevisiae deletion strains, locus YJR066W, strain TOR1 (second series), hits give low values 0.899 | [9] 1.02 | S. cerevisiae deletion strains, locus YKL048C, strain ELM1, hits give low values 0.963 | S. cerevisiae deletion strains, locus YKL067W, strain YNK1, hits give low values 0.931 | S. cerevisiae deletion strains, locus YKL101W, strain HSL1, hits give low values 0.959 | S. cerevisiae deletion strains, locus YKL193C, strain SDS22, hits give low values 0.974 | S. cerevisiae deletion strains, locus YKL203C, strain TOR2, hits give low values 1.02 | [10] 1.03 | S. cerevisiae deletion strains, locus YLR133W, strain CKI1, hits give low values 0.936 | S. cerevisiae deletion strains, locus YLR403W, strain SFP1, hits give low values 0.945 | S. cerevisiae deletion strains, locus YML070W, strain DAK1, hits give low values 0.938 | S. cerevisiae deletion strains, locus YMR001C, strain CDC5, hits give low values 0.969 | S. cerevisiae deletion strains, locus YMR205C, strain PFK2 (second series), hits give low values 0.947 | S. cerevisiae deletion strains, locus YMR277W, strain FCP1, hits give low values 0.972 | S. cerevisiae deletion strains, locus YNL006W, strain LST8, hits give low values 0.984 | S. cerevisiae deletion strains, locus YNL020C, strain ARK1, hits give low values 0.934 | S. cerevisiae deletion strains, locus YNL161W, strain CBK1, hits give low values 0.978 | [11] 1.03 | S. cerevisiae deletion strains, locus YNL207W, strain RIO2, hits give low values 0.979 | S. cerevisiae deletion strains, locus YNL222W, strain SSU72, hits give low values 0.979 | S. cerevisiae deletion strains, locus YNL307C, strain MCK1 (second series), hits give low values 0.941 | S. cerevisiae deletion strains, locus YOL078W, strain AVO1, hits give low values 0.976 | S. cerevisiae deletion strains, locus YOL136C, strain PFK27, hits give low values 0.956 | S. cerevisiae deletion strains, locus YOR061W, strain CKA2, hits give low values 0.908 | S. cerevisiae deletion strains, locus YOR119C, strain RIO1, hits give low values 0.98 | [12] 1.01 | S. cerevisiae deletion strains, locus YOR329C, strain SCD5, hits give low values 0.985 | S. cerevisiae deletion strains, locus YPL031C, strain PHO85, hits give low values 0.929 | S. cerevisiae deletion strains, locus YPL153C, strain RAD53, hits give low values 0.931 | S. cerevisiae deletion strains, locus YPL204W, strain HRR25, hits give low values 0.939 | S. cerevisiae deletion strains, locus YPL209C, strain IPL1, hits give low values 0.982 | [13] 1.07 | S. cerevisiae deletion strains, locus YPR025C, strain CCL1, hits give low values 0.967 | S. cerevisiae deletion strains, locus YPR106W, strain ISR1, hits give low values 0.982 | S. cerevisiae deletion strains, locus YPR111W, strain DBF20, hits give low values 0.985 | S. cerevisiae deletion strains, strain NNK1, hits give low values 0.991 | S. cerevisiae deletion strains, strain TSCII, hits give low values 0.972
